Several values for one entry are separate records, joined by “and”; a condition that tells them apart may be missing. Identical values can stand only once. Counter-ions that a name gives are not always drawn.
Columns and labels:
Experiment in all cases: thermal shift delta Tm vs DMSO control; higher = stronger stabilization (binding)
Details in all cases: 12.5 µM; protein concentration 2 µM
LOC_OS04G57630-cb004 = tested on: LOC_OS04G57630-cb004
In short: (§1)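 Heating from 25°C to 95°C at 0.05°C/s, fluorescence was recorded for 19.5 μl wells of 2 μM E. coli-expressed, purified rice kinase domain in 100 mM potassium phosphate pH 7.5, 150 mM NaCl, 10% glycerol and 5 × SYPRO Orange with compound in DMSO. Boltzmann fits gave melting temperatures for this differential scanning fluorimetry assay. The shift reported is the mean of three replicates against the DMSO-only protein.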

LOC_OS05G07850-cb002 = tested on: LOC_OS05G07850-cb002
In short: as §1

LOC_OS05G16824-cb004 = tested on: LOC_OS05G16824-cb004
In short: as §1

LOC_OS05G28520-cb001 = tested on: LOC_OS05G28520-cb001
In short: as §1

LOC_OS05G30820-cb001 = tested on: LOC_OS05G30820-cb001
In short: as §1

LOC_OS05G43570-cb004 = tested on: LOC_OS05G43570-cb004
In short: as §1

LOC_OS06G16330-cb003 = tested on: LOC_OS06G16330-cb003
In short: as §1

LOC_OS06G22820-cb001 = tested on: T1, LOC_OS06G22820-cb001
T1 sequence (whole entry): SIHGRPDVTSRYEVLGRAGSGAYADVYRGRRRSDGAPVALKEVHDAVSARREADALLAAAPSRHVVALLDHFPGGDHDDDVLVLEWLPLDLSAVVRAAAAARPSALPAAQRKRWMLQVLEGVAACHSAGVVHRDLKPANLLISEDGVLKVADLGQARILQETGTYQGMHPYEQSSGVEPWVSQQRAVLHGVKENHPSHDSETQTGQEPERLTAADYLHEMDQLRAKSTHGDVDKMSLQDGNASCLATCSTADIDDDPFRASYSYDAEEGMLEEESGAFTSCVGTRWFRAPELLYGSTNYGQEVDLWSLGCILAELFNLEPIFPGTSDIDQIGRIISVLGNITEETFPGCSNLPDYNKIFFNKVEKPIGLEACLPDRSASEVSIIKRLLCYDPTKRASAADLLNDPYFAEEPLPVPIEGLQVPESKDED
In short: as §1

LOC_OS07G06570-cb004 = tested on: LOC_OS07G06570-cb004
In short: as §1

LOC_OS07G07230-cb001 = tested on: LOC_OS07G07230-cb001
In short: as §1
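Also: purified Escherichia coli-expressed rice kinase domain construct.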

Sequence of LOC_OS06G16330-cb003 (as listed by the source): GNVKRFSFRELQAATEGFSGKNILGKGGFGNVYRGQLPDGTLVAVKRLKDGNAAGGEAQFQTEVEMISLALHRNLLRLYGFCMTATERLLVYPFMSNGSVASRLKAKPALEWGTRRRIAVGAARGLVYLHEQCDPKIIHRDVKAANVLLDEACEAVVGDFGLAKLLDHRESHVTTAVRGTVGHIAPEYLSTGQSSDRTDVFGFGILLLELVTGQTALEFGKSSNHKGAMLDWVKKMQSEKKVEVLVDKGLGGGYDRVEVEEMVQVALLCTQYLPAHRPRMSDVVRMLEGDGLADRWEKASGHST

Structure (SMILES) | thermal shift delta Tm (LOC_OS04G57630-cb004) | thermal shift delta Tm (LOC_OS05G07850-cb002) | thermal shift delta Tm (LOC_OS05G16824-cb004) | thermal shift delta Tm (LOC_OS05G28520-cb001) | thermal shift delta Tm (LOC_OS05G30820-cb001) | thermal shift delta Tm (LOC_OS05G43570-cb004) | thermal shift delta Tm (LOC_OS06G16330-cb003) | thermal shift delta Tm (LOC_OS06G22820-cb001) | thermal shift delta Tm (LOC_OS07G06570-cb004) | thermal shift delta Tm (LOC_OS07G07230-cb001)
CCCCCCCCc1ccc(CCC(N)(CO)CO)cc1 [Fingolimod (FTY720) HCl] | -0.4 °C | 1.83 °C | -4.01 °C | -0.43 °C | -0.07 °C | -1.13 °C | -1.94 °C | 0.07 °C | 0.28 °C | -1.48 °C
CCc1cnn2c(NCc3ccc[n+]([O-])c3)cc(N3CCCC[C@H]3CCO)nc12 | -0.16 °C | 2 °C | -0.11 °C | 0.17 °C | 0.37 °C | 0.19 °C | -0.11 °C | 0.41 °C | 0.51 °C | 0.3 °C
CCN1/C(=C/C(C)=O)Sc2ccc(OC)cc21 | -0.02 °C | 2.71 °C | 0.06 °C | 0.32 °C | 0.33 °C | 0.34 °C | -0.18 °C | 0.54 °C | 0.57 °C | 0.23 °C
COc1ccc(Cl)cc1NC(=O)Nc1cc(C)nc2ccccc12 | 0.07 °C | 0.02 °C | 0.17 °C | 0.38 °C | 0.46 °C | 0.5 °C | 0.31 °C | 0.69 °C | 0.61 °C | 0.62 °C
CCCNC(=O)Nc1ccc(Oc2ncnc3cc(OC)c(OC)cc23)cc1Cl | 0.94 °C | 5.45 °C | -1.66 °C | -0.19 °C | 0.49 °C | 0.07 °C | 1.43 °C | 0.78 °C | 0.73 °C | 0.03 °C
CN(c1ncccc1CNc1nc(Nc2ccc3c(c2)CC(=O)N3)ncc1C(F)(F)F)S(C)(=O)=O | 1.44 °C and 2.05 °C | 8.97 °C and 9.58 °C | 9.12 °C and 9.67 °C | 0.98 °C and 1.52 °C | 4.26 °C and 3.92 °C | 0.77 °C and 0.58 °C | 4.21 °C and 5.5 °C | -0.01 °C and -0.19 °C | 0.81 °C and 1.35 °C | 0.45 °C and 0.44 °C
Cc1ccc(NC(=O)c2ccc(CN3CCN(C)CC3)cc2)cc1Nc1nccc(-c2cccnc2)n1 [Imatinib (STI571)] | 0.39 °C | 2.43 °C | -0.13 °C | 0.71 °C | 0.5 °C | 0.23 °C | 0.3 °C | 0.22 °C | 1.37 °C | 0.97 °C
C[C@H]1[C@H](C)CC[C@]2(C(=O)O)CC[C@]3(C)C(=CC[C@@H]4[C@@]5(C)C[C@@H](O)[C@H](O)[C@@](C)(CO)[C@@H]5CC[C@]43C)[C@H]12 [Asiatic Acid] | 0.45 °C | 0.11 °C | -3.69 °C | 0.47 °C | 0.73 °C | 1.08 °C | -0.23 °C | 0.71 °C | 0.82 °C | 0.24 °C
Cc1c(Cn2c(C)nc3c(C(=O)O)cc(N4CCOCC4)cc32)cccc1C(F)(F)F | -0.06 °C | -0.15 °C | -2.15 °C | -0.07 °C | 0.36 °C | 0.33 °C | -0.16 °C | 0.35 °C | 1.32 °C | 0.5 °C
CN1CCC(CNc2ccc3ncc(-c4cccc(OC(F)(F)F)c4)n3n2)CC1 [SGI-1776 free base] | 1.46 °C | 12 °C | 3.25 °C | 0.98 °C | 0.86 °C | 0.36 °C | 3.37 °C | 0.41 °C | 0.32 °C | 0.72 °C
O=c1cc(N2CCOCC2)oc2c(-c3ccccc3)cccc12 | 0.2 °C | 1.02 °C | 0.85 °C | 0.91 °C | 0.41 °C | 0.98 °C | 0.37 °C | 1.05 °C | 0.89 °C | -0.39 °C
CC[C@@H]1C(=O)N(C)c2cnc(Nc3ccc(C(=O)N[C@H]4CC[C@H](N5CCN(CC6CC6)CC5)CC4)cc3OC)nc2N1C(C)C [Volasertib (BI 6727)] | 0.28 °C | 1.33 °C | 2.5 °C | -0.32 °C | 0.58 °C | 0.4 °C | 0.46 °C | 0.34 °C | 0.62 °C | -0.12 °C
C1=N/C2=N/c3ccc(OCCN4CCCC4)c(c3)COC/C=C/COCc3cccc(c3)C(=C1)N2 [Pacritinib (SB1518)] | 4.36 °C | 12.8 °C | 7.5 °C | 3.33 °C | 0.55 °C | 0.68 °C | 10.1 °C | 0.41 °C | 1.64 °C | 0.85 °C
Cc1cc(Nc2ncnc3ccc(-c4ccc(CNCCS(C)(=O)=O)o4)cc23)ccc1Oc1ccn2ncnc2c1 [HER2-Inhibitor-1] | 2.09 °C | 6.61 °C | 2.73 °C | 1.2 °C | 0.57 °C | 0.41 °C | 3.81 °C | 0.78 °C | 1.57 °C | 0.55 °C
Cc1cccc(CC(=O)N2CCc3c2ccc(-c2cn(C)c4ncnc(N)c24)c3F)n1 | 1.09 °C | 2.24 °C | 0.43 °C | 0.62 °C | 0.47 °C | 0.42 °C | 1.13 °C | 0.75 °C | 1.03 °C | 1.75 °C
Cc1cc(Nc2cc(CN3CCOCC3)c3nc(C)c(Cc4ccc(Cl)cc4F)n3n2)n[nH]1 | 1.33 °C | 11.1 °C | 6.97 °C | 1.47 °C | 1.14 °C | 0.39 °C | 9.97 °C | -0.03 °C | 0.22 °C | -0.28 °C
Cc1ccccc1CN1C2=NCCN2C(=O)C2=C1CCN(Cc1ccccc1)C2 [TIC10 Analogue] | -0.16 °C | -0.89 °C | -2.52 °C | 0.56 °C | 0.36 °C | 0.33 °C | -0.41 °C | 0.74 °C | 1.19 °C | 0.09 °C
N#C/C(=C\c1ccc(O)c(O)c1)C(=O)NCc1ccccc1 [AG-490 (Tyrphostin B42)] | -1.22 °C | -1.56 °C | -18.1 °C | 1.95 °C | 0.64 °C | 0.9 °C | -0.03 °C | 1 °C | 2.29 °C | 0.61 °C
Cc1nc(Nc2n[nH]c3c2CN(C(=O)N[C@H](CN(C)C)c2ccccc2)C3(C)C)c2sccc2n1 | 0.4 °C | 1.45 °C | 5.08 °C | 2.24 °C | 0.45 °C | 1.95 °C | 0.72 °C | 2 °C | 1.67 °C | 0.02 °C

Source: the supplement of paper PMC9694430
